Consider 15 compounds from PubChem BioAssay (NCATS).

Inconclusive results are not listed. Calls of active or inactive are those of the source. Calls follow the shape of the dose curve; as a rule, active = well fitted cell-killing curve with a large enough effect; inconclusive = small, poorly fitted or top-dose-only effect, or effect the other way; inactive = no such curve, though single readings can be large or run the other way.
Potency is read from the fitted curve at half-maximal effect.

A short description of the experiment: qHTS of pediatric cancer cell lines to identify multiple opportunities for drug repurposing: Confirmatory screen for NB1643 cells (AID 1347109). Also: nearly all actives have a fitted effect of over 45% in size. Particulars: NB1643 neuroblastoma cell viability; series mostly up to 45.9 µM. The essentials:
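Viability after 48 h compound treatment at 37C, 500-1,000 cells/well, read as ATP luminescence with CellTiter-Glo. Primary screens used 11-point (MIPE, 0.78 nM-46 µM) or 8-point (NPC, 0.59 nM-46 µM) final concentrations; follow-up screens used 11-point dilutions.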
With `C[C@@H]1[C@H](O)[C@@H](C)C=CC=CC=CC=CC=CC=CC=C[C@H](O[C@@H]2O[C@H](C)[C@H](O)[C@H](N)[C@@H]2O)C[C@@H]2O[C@](O)(C[C@@H](O)C[C@@H](O)[C@H](O)CC[C@@H](O)C[C@@H](O)CC(=O)O[C@H]1C)C[C@H](O)[C@@H]2C(=O)O`, the Potency entry is “inactive”.
On to `CCC[C@H](N[C@@H](C)C(=O)N1[C@@H]2CCCC[C@H]2C[C@H]1C(=O)O)C(=O)OCC`, for which the Potency result is “inactive”.
Consider `CCC(=O)OCC(=O)[C@@]1(OC(=O)CC)[C@@H](C)C[C@@H]2[C@H]3CCC4=CC(=O)C=C[C@]4(C)[C@@]3(F)[C@@H](O)C[C@@]21C`, for which the Potency result was “inactive”.
As to `CC[C@]1(O)C[C@H]2CN(CCC3=c4ccccc4=N[C]3[C@@](C(=O)OC)(c3cc4c(cc3OC)N(C)[C@H]3[C@@](O)(C(N)=O)[C@H](O)[C@]5(CC)C=CCN6CC[C@]43[C@@H]65)C2)C1`, the Potency is 0.104 µM (active).
`COc1cc(CNC(=O)CCCCC=CC(C)C)ccc1O`: the Potency entry was “inactive”.
With `CCC(C)SSc1ncc[nH]1` (stereo not given), the Potency was 18.5 µM (active).
As to `C[C@@]1(c2cc(-c3cncnc3)c(F)cc2F)CCSC(N)=N1`, the Potency was 20.8 µM (active).
For the compound `CCOC(=O)[C@H](CCc1ccccc1)N[C@@H](C)C(=O)N1CCCC1C(=O)O` (stereo not given in full), the Potency is 7.37 µM (active).
On to `CC1=C(CC(=O)O)c2cc(F)ccc2C1=Cc1ccc(S(C)=O)cc1` (stereo not given), for which the Potency result was “inactive”.
As for `CSc1cccc(Nc2ncc3cc(-c4c(Cl)cccc4Cl)c(=O)n(C)c3n2)c1`, the Potency is 2.93 µM (active).
The result for `Cc1ccccc1-n1c(Cn2nc(-c3cccc(O)c3)c3c(N)ncnc32)nc2cccc(C)c2c1=O` reads “inactive”; that for `CCC[C@H](Nc1nc(-c2ccc(NC(=O)NCC)c(OC)c2)ncc1C)c1cccnc1`, 0.165 µM (active); that for `COc1cc([C@@H]2c3cc4c(cc3[C@@H](O[C@@H]3O[C@@H]5CO[C@@H](C)O[C@@H]5[C@H](O)[C@@H]3O)[C@H]3COC(=O)[C@H]23)OCO4)cc(OC)c1O`, 1.47 µM (active).
In the case of `C[C@@H]1C[C@H]2[C@@H]3CCC4=CC(=O)C=C[C@]4(C)[C@@]3(F)[C@@H](O)C[C@]2(C)[C@@]1(O)C(=O)CO`, the Potency entry is “inactive”.
For the compound `Cc1ccc(C(=O)N(CCCN)[C@@H](c2oc3cc(Cl)ccc3c(=O)c2Cc2ccccc2)C(C)C)cc1`, the Potency was 6.57 µM (active).
